The text below walks through data of PubChem BioAssay.

“And” between values parts separate entries of the source, which are not always exact repeats. Equal entries are not always repeated. The source made the active and inactive calls. Unless noted, how the calls were made is not given here.

Assay [1] can be described thus: resazurin metabolic signal in HepG2 cells – cell-based, resazurin fluorescence, 24 h, PK04 Diversity Set, profiling panel (AID 1172). As to conditions: HepG2 viability, higher = more signal. Background: The colour change of resazurin is a common sign of viable cells or microbes.
Assay [2] in a line: budding yeast growth changes without added modifier – OD600, strain BY4716, 24 h, basal condition, primary screen (AID 1173). Particulars: S. cerevisiae BY4716 growth, OD600, 24 h; higher = more signal, called active from +8 up or from −8 down.
Assay [3] can be described thus: viability profiling in MM1S myeloma cells – cell-based, resazurin fluorescence, basal, 24 h, PK04 Diversity Set, profiling panel (AID 1174).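 Further: MM1S multiple myeloma cell line.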 As to conditions: higher = more signal, called active from +8 up or from −8 down.
In assay [4] the target is Dihydroorotate dehydrogenase (quinone), mitochondrial (Plasmodium falciparum (isolate 3D7)) (UniProt Q08210). Description: inhibition of P. falciparum DHODH – biochemical, C-terminal His tag, absorbance 600 nm, primary screen (AID 1175).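 Further: recombinant parasite enzyme with a five histidine tag at its C terminus.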 As to conditions: PfDHODH enzyme, DCIP absorbance 600 nm; higher = more signal, called active from +8 up or from −8 down.
Assay [5] is described as follows: inhibition of PAO1 biofilm formation – strain PAO1, LB-PBS medium, absorbance 600 nm, primary screen (AID 1176). As to conditions: P. aeruginosa PAO1 growth/biofilm, A600, 12 h; higher = more signal.
Assay [6] in a line: growth modulation of vineyard yeast isolate – strain RM11-1a, OD600, basal, 24 h, primary screen (AID 1177).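 Further: cultures grown under basal conditions with no added stressor.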 As to conditions: S. cerevisiae RM11-1a growth, OD600, 24 h; higher = more signal, called active from +8 up or from −8 down.
Assay [7] can be described thus: growth of efflux-deficient E. coli DRC39 – strain DRC39, OD650, 24 h, E. coli filamentation inducers, primary screen (AID 1178).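 Further: growth measured as culture turbidity by optical density at 650 nm.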 Particulars: E. coli DRC39 acrAB, higher = more signal, called active from +8 up or from −8 down.
The nature of assay [8]: growth of efflux-deficient E. coli DRC39 – strain DRC39, OD650, 48 h, E. coli filamentation inducers, primary screen (AID 1179).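 Further: screen aims at cell division blockers that make cells filament.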 As to conditions: E. coli DRC39 delta-acrAB growth, higher = more signal, called active from +8 up or from −8 down.
The nature of assay [9]: viability profiling in RPMI8226 myeloma cells – cell-based, resazurin fluorescence, basal, 24 h, PK04 Diversity Set, profiling panel (AID 1180).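 Further: RPMI8826 multiple myeloma cell line at 5000 cells per well.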 As to conditions: higher = more signal.
For assay [10], the target named is E3 ubiquitin-protein ligase XIAP (Homo sapiens) (UniProt P98170). Description: small molecules binding XIAP protein – biophysical, small-molecule microarray, fluorescence 635 nm, primary screen (AID 1181).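 Further: score merges 667 nm emission and signal to noise over triplicate slides.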 Particulars: higher = more signal.
Assay [11] relates to XIP peptide (Xip251-270) binding. In words: XIP fragment 251-270 binding compounds – biochemical, small-molecule microarray, fluorescence 635/667 nm, 0.1 µg/mL protein, primary screen (AID 1182). As to conditions: fluorescent protein binding, 635 nm, higher = more signal, called active from +8 up or from −8 down.
For a further assay, the system named is XIP peptide (Xip251-270). In words: compounds binding XIP fragment 251-270 – biochemical, small-molecule microarray, fluorescence 635/667 nm, 0.5 µg/mL protein, primary screen (AID 1183). As to conditions: fluorescence 635 nm, higher = more signal.
The nature of assay [12]: blood-stage malaria parasite viability loss – strain 3D7, DAPI fluorescence, 100 nL, primary screen (AID 1184).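 Further: parasites grown inside human red blood cells in medium with human serum.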 Particulars: P. falciparum 3D7 growth, 3 d, higher = more signal.
In assay [13] the target is Homeobox protein Hox-A13 (Mus musculus) (UniProt Q62424). Description: disruptors of Hoxa13 oligonucleotide interaction – biochemical, fluorescence polarization, labeled oligonucleotide, primary screen (AID 1185). Particulars: Hoxa13:DNA binding, 15 min, higher = more signal, called active from +8 up or from −8 down. A general note: Polarisation of emitted light reports the rotation of a fluorescent probe.

A short description of assay [14]: blockers of DNA damage checkpoint Chk1 activation – imaging, HeLa, hydroxyurea, phospho-Chk1 antibody, percent positive cells, primary screen (AID 1186). Particulars: hydroxyurea-induced phospho-Chk1 immunofluorescence imaging, higher = more signal.
Assay [15] in a line: blockers of DNA damage checkpoint Chk1 activation – imaging, HeLa, hydroxyurea, phospho-Chk1 nuclear intensity, primary screen (AID 1187). As to conditions: hydroxyurea-induced phospho-Chk1 immunofluorescence imaging, higher = more signal.

Chain of Homeobox protein Hox-A13 (Mus musculus) (Q62424 whole entry, looked up): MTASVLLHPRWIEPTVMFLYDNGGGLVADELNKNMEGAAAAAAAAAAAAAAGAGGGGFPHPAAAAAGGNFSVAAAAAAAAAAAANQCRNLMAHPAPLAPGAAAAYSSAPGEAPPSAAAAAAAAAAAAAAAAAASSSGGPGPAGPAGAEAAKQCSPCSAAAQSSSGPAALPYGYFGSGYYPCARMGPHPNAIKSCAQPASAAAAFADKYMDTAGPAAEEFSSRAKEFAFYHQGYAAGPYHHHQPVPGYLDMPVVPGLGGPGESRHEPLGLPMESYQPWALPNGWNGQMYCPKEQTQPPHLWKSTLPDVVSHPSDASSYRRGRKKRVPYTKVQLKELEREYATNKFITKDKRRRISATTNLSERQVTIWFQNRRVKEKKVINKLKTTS
Chain of E3 ubiquitin-protein ligase XIAP (Homo sapiens) (P98170 whole entry, looked up, the tested form may be a part): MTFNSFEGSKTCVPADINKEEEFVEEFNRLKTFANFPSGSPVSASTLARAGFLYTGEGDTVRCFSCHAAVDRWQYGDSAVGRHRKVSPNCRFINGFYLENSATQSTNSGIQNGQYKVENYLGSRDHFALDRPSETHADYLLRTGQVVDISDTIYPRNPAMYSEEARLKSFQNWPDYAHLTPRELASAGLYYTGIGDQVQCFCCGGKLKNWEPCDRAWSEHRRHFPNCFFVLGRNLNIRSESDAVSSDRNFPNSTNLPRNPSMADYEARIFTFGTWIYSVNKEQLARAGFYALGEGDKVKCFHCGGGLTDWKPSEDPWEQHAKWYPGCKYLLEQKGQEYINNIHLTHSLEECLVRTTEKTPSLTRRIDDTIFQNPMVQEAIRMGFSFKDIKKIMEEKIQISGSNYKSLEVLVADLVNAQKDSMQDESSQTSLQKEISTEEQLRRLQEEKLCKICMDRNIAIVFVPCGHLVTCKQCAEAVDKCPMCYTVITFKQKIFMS
Chain of Dihydroorotate dehydrogenase (quinone), mitochondrial (Plasmodium falciparum (isolate 3D7)) (Q08210 whole entry, looked up): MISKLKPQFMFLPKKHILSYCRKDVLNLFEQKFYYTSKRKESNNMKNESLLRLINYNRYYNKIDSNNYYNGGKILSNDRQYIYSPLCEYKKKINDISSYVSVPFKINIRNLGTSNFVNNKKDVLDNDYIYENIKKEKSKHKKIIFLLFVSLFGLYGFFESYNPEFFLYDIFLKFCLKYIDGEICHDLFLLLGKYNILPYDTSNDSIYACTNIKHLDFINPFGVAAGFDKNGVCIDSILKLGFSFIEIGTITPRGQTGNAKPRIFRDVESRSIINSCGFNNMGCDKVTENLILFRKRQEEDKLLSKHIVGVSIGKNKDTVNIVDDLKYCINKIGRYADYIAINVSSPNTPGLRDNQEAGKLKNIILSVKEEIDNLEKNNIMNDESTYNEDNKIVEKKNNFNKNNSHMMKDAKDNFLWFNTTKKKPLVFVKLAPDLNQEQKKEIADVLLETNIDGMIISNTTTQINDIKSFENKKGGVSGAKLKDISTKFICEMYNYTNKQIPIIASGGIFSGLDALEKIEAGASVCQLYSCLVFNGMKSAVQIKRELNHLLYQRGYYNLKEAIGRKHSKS

For `C=CCN(CCCCC)C(=O)C(c1cccs1)N(C(=O)/C=C\C(=O)O)c1c(Cl)cccc1CO` (stereo not given), the z-score in assay [1] was -0.939 and -0.559; in assay [2] it was -0.69 (inactive) and -0.768 (inactive); in assay [3] it was -0.18 (inactive) and -0.317 (inactive); in assay [5], -0.0837 (inactive) and -0.677 (inactive); in [6] it was -0.0138 (inactive) and -0.374 (inactive); in assay [7], 0.246 (inactive) and 0.0068 (inactive). Also, the z-score was 0.425 (inactive) and 0.212 (inactive) in assay [8]; -0.394 and -0.42 in assay [9]; 0.114 and -0.445 in assay [12]; -0.0384 (inactive) and -1.57 (inactive) in assay [13]; 0.79 (inactive) and 0.313 (inactive) in [14]; 0.728 (inactive) and 0.468 (inactive) in assay [15]. Moreover, the composite z-score was 0.401 (inactive) and 0.461 (inactive) in assay [4]; -0.158 and -0.378 in [10]; -0.527 (inactive) and 0.809 (inactive) in assay [11]; -1.88 and -0.229 with XIP peptide (Xip251-270).

Take `C=CCN(CCCCC)C(=O)C1N(CCCCCCO)C(=O)C2C(C(=O)O)C3C=CC21O3` (stereo not given): the z-score in assay [1] was -0.382 and -0.569; in assay [2] it was -0.0594 (inactive) and -0.411 (inactive); in assay [3] it was -0.847 (inactive) and -0.718 (inactive); in assay [5], 0.0809 (inactive) and -0.966 (inactive); in assay [6] it was -0.42 (inactive) and -0.52 (inactive); in [7] it was 0.554 (inactive) and -0.272 (inactive). Moreover, the z-score in assay [8] is 0.44 (inactive) and -0.188 (inactive); in assay [9], -0.772 and -0.735; in assay [12], 2.33 and 1.76; in [13], -1.18 (inactive) and -1.07 (inactive); in assay [14], 0.99 (inactive) and 1.26 (inactive); in assay [15] it was 0.616 (inactive) and 0.8 (inactive). The composite z-score in assay [4] was 0.0615 (inactive) and -0.082 (inactive); in [10] it was -0.152 and 0.0785; in assay [11], 0.0579 (inactive) and 0.042 (inactive); in the assay with XIP peptide (Xip251-270) it was 0.69 and 0.714.

For the compound `C=CCN(C(=O)C(c1cccs1)N(C(=O)/C=C\C(=O)O)c1c(Cl)cccc1CO)C(C)(C)C` (stereo not given), the z-score was -0.842 and -0.839 in assay [1]; 0.0318 (inactive) and -0.393 (inactive) in [2]; -0.525 (inactive) and -0.895 (inactive) in assay [3]; -0.304 (inactive) and -0.677 (inactive) in assay [5]; -0.107 (inactive) and -0.495 (inactive) in assay [6]; -0.514 (inactive) and -0.291 (inactive) in assay [7]. The z-score in [8] was -0.372 (inactive) and -0.102 (inactive); in [9], -0.554 and -1.29; in assay [12] it was 1.83 and 1.67; in assay [13], 0.131 (inactive) and -0.43 (inactive); in [14], 0.221 (inactive) and 0.501 (inactive); in assay [15] it was 0.711 (inactive) and 0.634 (inactive). Also, the composite z-score in assay [4] is -1.77 (inactive) and -0.93 (inactive); in assay [10], -0.191 and 0.1; in [11] it was -0.0516 (inactive) and 0.0403 (inactive); in the assay on XIP peptide (Xip251-270), 0.689 and -1.16.

Take `C=CCN(C(=O)C1N(c2c(Cl)cccc2CO)C(=O)C2C(C(=O)O)C3C=CC21O3)C(C)(C)C` (stereo not given): the z-score in assay [1] is 0.0972 and 0.393; in assay [2] it was 0.134 (inactive) and -0.493 (inactive); in assay [3], -0.0453 (inactive) and 1.02 (inactive); in [5], -0.497 (inactive) and 0.053 (inactive); in [6], 0.42 (inactive) and -1.92 (inactive); in [7] it was 0.0114 (inactive) and 1.34 (inactive). In addition, the z-score is -0.228 (inactive) and 1.65 (inactive) in [8]; -0.338 and 0.957 in assay [9]; -1.76 and 0.0813 in assay [12]; -1.56 (inactive) and 0.87 (inactive) in [13]; -0.198 (inactive) and -0.391 (inactive) in assay [14]; 0.0398 (inactive) and 1.14 (inactive) in assay [15]. The composite z-score was -0.395 (inactive) and -0.725 (inactive) in [4]; -0.217 and -0.113 in assay [10]; 0.13 (inactive) and -0.96 (inactive) in assay [11]; 0.106 and -0.591 in the assay on XIP peptide (Xip251-270).

As to `CC(C)N1CC=CC23O[C@@H]4C=CCCOC(=O)C4[C@H]2C(=O)N(C(C)CO)[C@@H]3C1=O` (stereo not given in full), the z-score in assay [1] was -0.0777 and -1.21; in assay [2] it was -1.44 (inactive) and 0.111 (inactive); in assay [3] it was 0.963 (inactive) and 0.93 (inactive); in assay [6], -1.2 (inactive) and 0.934 (inactive); in assay [7] it was 1.2 (inactive) and 1.42 (inactive); in assay [8] it was 0.847 (inactive) and 1.13 (inactive). In addition, the z-score was 1.32 and 0.67 in [9]; -0.819 and -0.728 in assay [12]; -3.49 (inactive) and -4.21 (inactive) in [13]; -0.161 (inactive) and -0.496 (inactive) in [14]; -0.309 (inactive) and -0.538 (inactive) in assay [15]. Besides, the composite z-score in assay [4] was -0.0877 (inactive) and 1.49 (inactive); in [10], -0.128 and -0.133; in assay [11], 1.78 (inactive) and 0.425 (inactive); in the assay on XIP peptide (Xip251-270), 0.716 and -0.58.

With `C=CCN(Cc1ccccc1)C(=O)C(c1cccs1)N(C(=O)/C=C\C(=O)O)c1c(Cl)cccc1CO` (stereo not given), the z-score is 0.201 and -0.418 in assay [1]; -0.0348 (inactive) and -0.539 (inactive) in [2]; 0.258 (inactive) and -0.385 (inactive) in assay [3]; 0.165 (inactive) and -0.208 (inactive) in assay [5]; 0.0233 (inactive) and -0.276 (inactive) in assay [6]; 0.759 (inactive) and 0.391 (inactive) in assay [7]. The z-score in [8] is -1.34 (inactive) and 0.456 (inactive); in [9], -0.124 and -1; in assay [12] it was -0.82 and -0.106; in assay [13], 1.14 (inactive) and 0.425 (inactive); in assay [14] it was -0.347 (inactive) and 0.628 (inactive); in [15], 0.0032 (inactive) and 0.521 (inactive). Also, the composite z-score in assay [4] was 0.607 (inactive) and 1.16 (inactive); in assay [10], -0.0172 and -0.359; in assay [11], -0.422 (inactive) and -0.522 (inactive); in the assay on XIP peptide (Xip251-270), -0.367 and -1.55.
